# Measured values as given in the supplement of paper PMC8728848.
# The entries come from a sample that favours the strongest signals as a whole.
# Assays:
# Assay in all cases: glycan array binding signal (z-score within array); higher = stronger binding
# Details in all cases: glycan notation: IUPAC condensed, linker removed
# Fuc(a1-2)Gal(b1-3)GalNAc = biological target: Fuc(a1-2)Gal(b1-3)GalNAc
# Summary of the method: (§1)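 The binding signal is a Z-score computed within each array and averaged over linkers. Arrays of the same protein sequence at different concentrations or buffers were also averaged together. Data originate from 3228 arrays in the Consortium for Functional Glycomics database, kept only where the protein sequence was available.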
# [1] = biological target: Fuc(a1-2)Gal(b1-3)GalNAc(b1-4)[Neu5Ac(a2-3)]Gal(b1-4)Glc
# Summary of the method: as §1
# [2] = biological target: Fuc(a1-2)Gal(b1-3)GlcNAc(b1-3)[Neu5Ac(a2-6)Gal(b1-4)GlcNAc(b1-6)]Gal(b1-4)Glc
# Summary of the method: as §1
# [3] = biological target: Fuc(a1-2)Gal(b1-4)GlcNAc(b1-3)Gal(b1-4)GlcNAc(b1-3)Gal(b1-4)GlcNAc
# Summary of the method: as §1
# [4] = biological target: Fuc(a1-2)Gal(b1-4)GlcNAc(b1-3)[Fuc(a1-2)Gal(b1-4)GlcNAc(b1-6)]GalNAc
# Summary of the method: as §1
# [5] = biological target: Fuc(a1-2)Gal(b1-4)[Fuc(a1-3)]GlcNAc(b1-3)GalNAc
# Summary of the method: as §1
# [6] = biological target: Fuc(a1-2)Gal6S(b1-4)GlcNAc
# Summary of the method: as §1
# Fuc(a1-2)[Gal(a1-3)]Gal = biological target: Fuc(a1-2)[Gal(a1-3)]Gal
# Summary of the method: as §1
# [7] = biological target: Fuc(a1-2)[Gal(a1-3)]Gal(b1-4)GlcNAc(b1-2)Man(a1-3)[Fuc(a1-2)[Gal(a1-3)]Gal(b1-4)GlcNAc(b1-2)Man(a1-6)]Man(b1-4)GlcNAc(b1-4)[Fuc(a1-6)]GlcNAc
# Summary of the method: as §1
# [8] = biological target: Fuc(a1-2)[Gal(a1-3)]Gal(b1-4)GlcNAc(b1-3)[Fuc(a1-2)[Gal(a1-3)]Gal(b1-4)GlcNAc(b1-6)]GalNAc
# Summary of the method: as §1
# [9] = biological target: Fuc(a1-2)[GalNAc(a1-4)]Gal(b1-4)GlcNAc
# Summary of the method: as §1
# [10] = biological target: Fuc(a1-3)[Gal(b1-4)]GlcNAc(b1-3)GalNAc
# Summary of the method: as §1
# [11] = biological target: Gal(a1-3)Gal(b1-4)[Fuc(a1-3)]GlcNAc
# Summary of the method: as §1
# Gal(b1-3)Gal = biological target: Gal(b1-3)Gal
# Summary of the method: as §1
# Gal(b1-3)Gal(b1-4)GlcNAc = biological target: Gal(b1-3)Gal(b1-4)GlcNAc
# Summary of the method: as §1
# [12] = biological target: Gal(b1-3)GalNAc(a1-3)[Fuc(a1-2)]Gal(b1-4)Glc
# Summary of the method: as §1
# [13] = biological target: Gal(b1-3)GalNAc(a1-3)[Fuc(a1-2)]Gal(b1-4)GlcNAc
# Summary of the method: as §1
# Gal(b1-3)GalNAc(b1-3)Gal = biological target: Gal(b1-3)GalNAc(b1-3)Gal
# Summary of the method: as §1
# [14] = biological target: Gal(b1-3)GalNAc(b1-3)Gal(a1-4)Gal(b1-4)Glc
# Summary of the method: as §1
# [15] = biological target: Gal(b1-3)GalNAc(b1-4)Gal(b1-4)Glc
# Summary of the method: as §1
# [16] = biological target: Gal(b1-3)GalNAc(b1-4)[Neu5Ac(a2-3)]Gal(b1-4)Glc
# Summary of the method: as §1
# Gal(b1-3)GlcNAc = biological target: Gal(b1-3)GlcNAc
# Summary of the method: as §1
# [17] = biological target: Gal(b1-3)GlcNAc(b1-3)Gal(b1-3)GlcNAc
# Summary of the method: as §1
# [18] = biological target: Gal(b1-3)[GlcNAc(b1-6)]GalNAc
# Summary of the method: as §1
# [19] = biological target: Gal(b1-3)[Neu5Ac(a2-6)]GalNAc
# Summary of the method: as §1
# Gal(b1-4)Glc = biological target: Gal(b1-4)Glc
# Summary of the method: as §1
# [20] = biological target: Gal(b1-4)GlcNAc(b1-3)Gal(b1-3)GlcNAc
# Summary of the method: as §1
# [21] = biological target: Gal(b1-4)GlcNAc(b1-3)Gal(b1-4)GlcNAc(b1-3)Gal(b1-4)GlcNAc(b1-3)Gal(b1-4)GlcNAc(b1-3)Gal(b1-4)GlcNAc(b1-2)[Gal(b1-4)GlcNAc(b1-3)Gal(b1-4)GlcNAc(b1-3)Gal(b1-4)GlcNAc(b1-3)Gal(b1-4)GlcNAc(b1-3)Gal(b1-4)GlcNAc(b1-6)]Man(a1-6)[Gal(b1-4)GlcNAc(b1-3)Gal(b1-4)GlcNAc(b1-3)Gal(b1-4)GlcNAc(b1-3)Gal(b1-4)GlcNAc(b1-3)Gal(b1-4)GlcNAc(b1-2)Man(a1-3)]Man(b1-4)GlcNAc(b1-4)[Fuc(a1-6)]GlcNAc
# Summary of the method: as §1
# [22] = biological target: Gal(b1-4)GlcNAc(b1-3)[Gal(b1-4)GlcNAc(b1-6)]GalNAc
# Summary of the method: as §1
# [23] = biological target: Gal(b1-4)GlcNAc(b1-6)Gal(b1-4)GlcNAc
# Summary of the method: as §1
# [24] = biological target: Gal(b1-4)GlcNAc(b1-6)[Gal(b1-3)]GlcNAc
# Summary of the method: as §1
# Gal6P(b1-4)GlcNAc = biological target: Gal6P(b1-4)GlcNAc
# Summary of the method: as §1
# GalNAc(b1-3)Gal = biological target: GalNAc(b1-3)Gal
# Summary of the method: as §1
# [25] = biological target: GalNAc(b1-3)Gal(a1-4)Gal(b1-4)GlcNAc
# Summary of the method: as §1
# GalNAc(b1-4)Gal(b1-4)Glc = biological target: GalNAc(b1-4)Gal(b1-4)Glc
# Summary of the method: as §1
# [26] = biological target: GlcNAc(a1-4)Gal(b1-4)GlcNAc(b1-3)Gal(b1-4)Glc
# Summary of the method: as §1
# [27] = biological target: GlcNAc(a1-4)Gal(b1-4)GlcNAc(b1-3)Gal(b1-4)GlcNAc(b1-3)Gal(b1-4)GlcNAc
# Summary of the method: as §1
# [28] = biological target: GlcNAc(b1-2)Gal(b1-3)GalNAc
# Summary of the method: as §1
# [29] = biological target: GlcNAc(b1-2)Man(a1-3)[GlcNAc(b1-2)Man(a1-6)]Man(b1-4)GlcNAc(b1-4)[Fuc(a1-6)]GlcNAc
# Summary of the method: as §1
# GlcNAc(b1-3)Fuc = biological target: GlcNAc(b1-3)Fuc
# Summary of the method: as §1
# [30] = biological target: GlcNAc(b1-3)Gal(b1-4)GlcNAc(b1-3)[GlcNAc(b1-3)Gal(b1-4)GlcNAc(b1-3)]GalNAc
# Summary of the method: as §1
# GlcNAc(b1-3)Man = biological target: GlcNAc(b1-3)Man
# Summary of the method: as §1
# GlcNAc(b1-4)GlcNAc = biological target: GlcNAc(b1-4)GlcNAc
# Summary of the method: as §1
# [31] = biological target: Neu5Ac(a2-3)Gal(b1-3)GalNAc(b1-4)[Neu5Ac(a2-8)Neu5Ac(a2-3)]Gal(b1-4)Glc
# Summary of the method: as §1
# [32] = biological target: Neu5Ac(a2-3)Gal(b1-3)GlcNAc(b1-3)Gal(b1-3)GlcNAc
# Summary of the method: as §1
# [33] = biological target: Neu5Ac(a2-3)Gal(b1-3)GlcNAc(b1-3)GalNAc
# Summary of the method: as §1
# [34] = biological target: Neu5Ac(a2-3)Gal(b1-3)[Fuc(a1-4)]GlcNAc(b1-3)Gal(b1-3)[Fuc(a1-4)]GlcNAc
# Summary of the method: as §1
# [35] = biological target: Neu5Ac(a2-3)Gal(b1-3)]Neu5Ac(a2-3)Gal(b1-4)]GlcNAc
# Summary of the method: as §1
# Neu5Ac(a2-3)Gal(b1-4)Glc = biological target: Neu5Ac(a2-3)Gal(b1-4)Glc
# Summary of the method: as §1
# [36] = biological target: Neu5Ac(a2-3)Gal(b1-4)[Fuc(a1-3)]GlcNAc(b1-3)Gal(b1-4)GlcNAc
# Summary of the method: as §1
# Neu5Ac(a2-6)Gal = biological target: Neu5Ac(a2-6)Gal
# Summary of the method: as §1
# [37] = biological target: Neu5Ac(a2-6)Gal(b1-4)GlcNAc(b1-2)[Neu5Ac(a2-6)Gal(b1-4)GlcNAc(b1-4)]Man(a1-3)[GlcNAc(b1-4)][Neu5Ac(a2-6)Gal(b1-4)GlcNAc(b1-2)[Neu5Ac(a2-6)Gal(b1-4)GlcNAc(b1-6)]Man(a1-6)]Man(b1-4)GlcNAc(b1-4)GlcNAc
# Summary of the method: as §1
# [38] = biological target: Neu5Ac(a2-6)Gal(b1-4)GlcNAc(b1-3)Gal(b1-4)GlcNAc
# Summary of the method: as §1
# [39] = biological target: Neu5Ac(a2-6)Gal(b1-4)GlcNAc(b1-6)[Gal(b1-3)]GalNAc
# Summary of the method: as §1
# [40] = biological target: Neu5Ac(a2-6)Gal(b1-4)GlcNAc6S
# Summary of the method: as §1
# [41] = biological target: Neu5Ac(a2-8)Neu5Ac(a2-8)Neu5Ac(a2-3)[Gal(b1-3)GalNAc(b1-4)]Gal(b1-4)Glc
# Summary of the method: as §1
# [42] = biological target: Neu5Ac(a2-8)Neu5Gc(a2-3)Gal(b1-4)GlcNAc
# Summary of the method: as §1
binder,measurement,setting,value
"Epa7 (Candida glabrata), Q6DTM6_CANGB (protein) MGSSHHHHHHSSGLVPRGSHMKDDYSSFLSNNNLGWTDPTEFPLGCSPNVTTPKNGLSMELYSYDLRKNGSYPCWDAAYLDPNYPRTGYKSHRLLAKVDGVTGNINFYYHATKGCTPEIDHLPASYNYPKPLTMTNFTMLLYGYFKPKVTGYHTFTISADDLLFVNFGAGNAFDCCKRESSADDFGNYQAYAVWGSQTAKDDLTVHLDAGLYYPIRIFFNNREYDAELSLTLKTESDSNPVIDFSDYFYSFDDTKDGCPGLVSYDTS",glycan array binding signal (z-score),Fuc(a1-2)Gal(b1-3)GalNAc,-0.169
same,glycan array binding signal (z-score),[1],-0.072
same,glycan array binding signal (z-score),[2],-0.206
same,glycan array binding signal (z-score),[3],-0.253
same,glycan array binding signal (z-score),[4],-0.209
same,glycan array binding signal (z-score),[5],-0.027
same,glycan array binding signal (z-score),[6],-0.285
same,glycan array binding signal (z-score),Fuc(a1-2)[Gal(a1-3)]Gal,-0.213
same,glycan array binding signal (z-score),[7],-0.241
same,glycan array binding signal (z-score),[8],-0.208
same,glycan array binding signal (z-score),[9],-0.256
same,glycan array binding signal (z-score),[10],-0.19
same,glycan array binding signal (z-score),[11],-0.201
same,glycan array binding signal (z-score),Gal(b1-3)Gal,2.85
same,glycan array binding signal (z-score),Gal(b1-3)Gal(b1-4)GlcNAc,5.79
same,glycan array binding signal (z-score),[12],5.79
same,glycan array binding signal (z-score),[13],5.59
same,glycan array binding signal (z-score),Gal(b1-3)GalNAc(b1-3)Gal,11
same,glycan array binding signal (z-score),[14],4.75
same,glycan array binding signal (z-score),[15],7.99
same,glycan array binding signal (z-score),[16],4.82
same,glycan array binding signal (z-score),Gal(b1-3)GlcNAc,-0.104
same,glycan array binding signal (z-score),[17],-0.207
same,glycan array binding signal (z-score),[18],1.21
same,glycan array binding signal (z-score),[19],4.18
same,glycan array binding signal (z-score),Gal(b1-4)Glc,-0.199
same,glycan array binding signal (z-score),[20],-0.246
same,glycan array binding signal (z-score),[21],0.068
same,glycan array binding signal (z-score),[22],5.02
same,glycan array binding signal (z-score),[23],0.23
same,glycan array binding signal (z-score),[24],5.53
same,glycan array binding signal (z-score),Gal6P(b1-4)GlcNAc,-0.241
same,glycan array binding signal (z-score),GalNAc(b1-3)Gal,-0.245
same,glycan array binding signal (z-score),[25],-0.251
same,glycan array binding signal (z-score),GalNAc(b1-4)Gal(b1-4)Glc,-0.213
same,glycan array binding signal (z-score),[26],-0.234
same,glycan array binding signal (z-score),[27],-0.237
same,glycan array binding signal (z-score),[28],-0.197
same,glycan array binding signal (z-score),[29],-0.232
same,glycan array binding signal (z-score),GlcNAc(b1-3)Fuc,-0.233
same,glycan array binding signal (z-score),[30],-0.225
same,glycan array binding signal (z-score),GlcNAc(b1-3)Man,-0.232
same,glycan array binding signal (z-score),GlcNAc(b1-4)GlcNAc,-0.23
same,glycan array binding signal (z-score),[31],-0.06
same,glycan array binding signal (z-score),[32],-0.256
same,glycan array binding signal (z-score),[33],-0.21
same,glycan array binding signal (z-score),[34],-0.196
same,glycan array binding signal (z-score),[35],-0.228
same,glycan array binding signal (z-score),Neu5Ac(a2-3)Gal(b1-4)Glc,-0.257
same,glycan array binding signal (z-score),[36],-0.189
same,glycan array binding signal (z-score),Neu5Ac(a2-6)Gal,-0.228
same,glycan array binding signal (z-score),[37],-0.234
same,glycan array binding signal (z-score),[38],-0.258
same,glycan array binding signal (z-score),[39],1.19
same,glycan array binding signal (z-score),[40],-0.257
same,glycan array binding signal (z-score),[41],0.014
same,glycan array binding signal (z-score),[42],-0.241
